PubChem BioAssay (NCATS)
Inconclusive results are not listed. The source made the active and inactive calls. The call rests on the fitted dose curve; in most records, active means well fitted inhibition curve with a large enough effect; inconclusive means small, poorly fitted or top-dose-only effect; inactive means flat fitted curve, though single readings scatter.

Test: qHTS profiling for inhibitors of Plasmodium falciparum proliferation (AID 504749);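 further: 0% = DMSO vehicle and full inhibition = artemisinin control; nearly all actives have a fitted effect of over 60% in size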
Settings: P. falciparum in erythrocytes, SYBR Green DNA, 72 h; at 28.7 µM (top of the series); parasite line B
In short: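 P. falciparum-infected erythrocytes (0.3% parasitemia, 2.5% hematocrit) incubated with compound 72 h at 37 C, 5% CO2. Parasite DNA detected by SYBR Green after lysis, overnight at room temperature; normalised to 0.29 uM artemisinin and DMSO.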

Row | SMILES | activity, negative = inhibition
1 | CCNC(=O)/C=C/c1cccc(Br)c1 | -15.2% (inactive)
2 | CCc1oc2ccccc2c1C(=O)c1cc(I)c(O)c(I)c1 | -5.21% (inactive)
3 | NCc1ccccc1Sc1ccccc1CO | -5.68% (inactive)
4 | O=C(O)C1(C(=O)O)CCC1.[NH2-].[NH2-].[Pt+2] | -0.756% (inactive)
5 | COc1cc([C@H]2Oc3cc([C@H]4Oc5cc(O)cc(O)c5C(=O)[C@@H]4O)ccc3O[C@@H]2CO)ccc1O | -14.4% (inactive)
6 | OC(C#CCN1CCCC1)(c1ccccc1)c1ccccc1 | -24.9% (inactive)
7 | Nc1nc(N)c(-c2ccccc2)s1 | 11.9% (inactive)
8 | CCCCCCCCOc1ccc(C(=O)c2ccccc2)c(O)c1 | 14.5% (inactive)
9 | CC1(COc2ccc(CC3SC(=O)NC3=O)cc2)CCCCC1 (centres undefined) | -0.436% (inactive)
10 | N#CCC(=O)NN | 7.8% (inactive)
11 | O=C(CCN1CCN2CCCC2C1)N1c2ccccc2Sc2ccc(Cl)cc21 (centres undefined) | -9.82% (inactive)
12 | CC(=O)N[C@@H](CCC(=O)O)C(=O)O | 2.94% (inactive)
13 | O=C(Nc1ncc([N+](=O)[O-])s1)c1cccs1 | -2.66% (inactive)
14 | CC(=O)NO | 17.5% (inactive)
15 | C/C=C/C=N/NC(=O)c1ccncc1 | -0.189% (inactive)
16 | O=C(O)c1ccc(S(=O)(=O)N(Cl)Cl)cc1 | 5.75% (inactive)
17 | COc1ccc(/C=N/NC(=O)c2ccncc2)cc1OC | 9.47% (inactive)
18 | Nc1ccc(S(=O)(=O)NCc2ccccc2)cc1 | 6.29% (inactive)
19 | CN1CCN(c2cc3c(cc2F)c(=O)c(C(=O)O)cn3-c2ccc(F)cc2)CC1 | -17.5% (inactive)
